According to PubChem BioAssay (NCI):
The panel holds about 79,000 compounds, 15% with a hit somewhere; the sample as a whole holds those more often. The source made the active and inactive calls. Rule as the data show it: active = growth inhibition above about 70%; inactive = the rest.

Tests used:
[1] = NCI Yeast Anticancer Drug Screen. Data for the rad50 strain (AID 155);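 also: 0% = growth of vehicle-only cultures of the same strain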; conditions: S. cerevisiae rad50 strain growth inhibition; at 50.0 µM; hits give high values
Summary of the method: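 Compounds were tested on a yeast strain with an engineered DNA damage repair alteration; the reported value is growth inhibition normalised to vehicle treatment.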

[2] = NCI Yeast Anticancer Drug Screen. Data for the mec2-1 strain (AID 157); conditions: S. cerevisiae mec2-1 strain, at 50.0 µM, hits give high values
Summary of the method: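 Test agents were screened against the mec2-1 yeast strain, with defined DNA repair or cell cycle alteration. Growth was scored as inhibition against vehicle-only controls.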

[3] = NCI Yeast Anticancer Drug Screen. Data for the sgs1 mgt1 strain (AID 161);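 also: 0% = growth of cultures given vehicle only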; conditions: S. cerevisiae sgs1 mgt1 strain, at 50.0 µM, hits give high values
Summary of the method: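 Inhibition of yeast growth, normalised to vehicle-treated controls, is reported for a strain bearing genetic alterations in DNA damage repair.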

[4] = NCI Yeast Anticancer Drug Screen. Data for the cln2 rad14 strain (AID 165);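 also: 0% = growth equal to vehicle treated cultures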; conditions: S. cerevisiae cln2 rad14 strain, at 50.0 µM, hits give high values
Summary of the method: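 Growth of compound-exposed yeast (cln2 rad14 genotype) measured and expressed as inhibition relative to vehicle.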

[5] = NCI Yeast Anticancer Drug Screen. Data for the bub3 strain (AID 167); conditions: S. cerevisiae bub3 mutant strain, at 50.0 µM, hits give high values
Summary of the method: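 Growth of a checkpoint-deficient yeast mutant is measured after compound exposure. Values represent inhibition relative to vehicle.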

[6] = NCI Yeast Anticancer Drug Screen. Data for the mlh1 rad18 strain (AID 175); conditions: S. cerevisiae mlh1 rad18 strain growth inhibition; at 50.0 µM; hits give high values
Summary of the method: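 In this whole-cell yeast screen, a strain with altered DNA damage repair is challenged with compound, and its growth is measured against matched vehicle-treated controls.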

Measured: growth inhibition

CCOC(=O)c1ccc(NC(=O)Oc2cc(C)c(Cl)c(C)c2)cc1
inactive: [1] 7.8% | [2] -3.4% | [3] 2.65% | [4] 6.35% | [5] 14.9% | [6] -3.65%

Nc1ccc2nc3n(c(=O)c2c1)CCCCC3
inactive: [1] -25.1% | [2] -11.4% | [3] 1.4% | [4] 23.2% | [5] 0.65% | [6] 10.8%

Cc1cccc(NC(=O)Oc2ccc(Cl)cc2C(=O)c2ccccc2)c1
inactive: [1] 30.4% | [2] 10.7% | [3] 35.4% | [4] 29.9% | [5] 34.4% | [6] 26.2%

N#C/C=C\c1ccc(F)cc1
inactive: [1] 27.1% | [2] 9.7% | [3] 17.1% | [4] 3.35% | [5] 10.8% | [6] 12.2%

Cc1cc2ccccc2c[n+]1CC(=O)c1ccc([N+](=O)[O-])cc1
inactive: [1] -4.1% | [2] 32.1% | [3] 62% | [4] -1.85% | [5] 7.35% | [6] 51.7%

O=C1C(=C(c2ccccc2)N2CCCCC2)C(=O)c2ccccc21
inactive: [1] 14.9% | [2] -3.6% | [3] 15.1% | [4] -7.75% | [5] 19.3% | [6] 3.2%

Nc1cc(OCc2ccccc2)ncn1
inactive: [1] 10.6% | [2] 11% | [3] 3.75% | [4] -11.6% | [5] -1.05% | [6] 20.9%

Cc1cc[n+](C(C)CCC(C)[n+]2ccc(C)cc2)cc1 (stereo not drawn)
inactive: [1] 25.2% | [2] 20.5% | [3] 42.5% | [4] 27% | [5] 14.2% | [6] 11.8%

OC1CCC(C2C3CCCCC3C3CCCCC3C2C2CCC(O)CC2)CC1 (stereo not drawn)
active: [1] 94.7% | [2] 98.5% | [3] 92.5% | [4] 97.9% | [5] 97.2% | [6] 96.8%

Cc1ccc(OCC(=O)O)cc1C
inactive: [1] -5.75% | [2] -24.2% | [3] -14.7% | [4] 0.25% | [5] -11.8% | [6] -11.2%

Cc1cccc(CNc2ccc(S(=O)(=O)c3ccc(NCc4cccc(C)n4)cc3)cc2)n1
inactive: [1] 4.7% | [2] 4.35% | [3] 9.75% | [4] -8.95% | [5] -5.95% | [6] 15.4%

O=c1ccc(O)c[nH]1
inactive: [1] 12.3% | [2] 18.8% | [3] 34.7% | [4] 9.95% | [5] 2.8% | [6] 16.1%

O=C(O)c1ccccc1-c1ccccc1C(=O)Nc1ccc2c(c1)[nH]c(=O)c1ccccc12
inactive: [1] -13.8% | [2] -3.85% | [3] -21.8% | [4] 46.9% | [5] -15.8% | [6] -22.3%

CCCC12C=C(OC)C(=O)C=C1OC(c1cc(OC)c(OC)c(OC)c1)C2C (stereo not drawn)
inactive: [1] -14.8% | [2] -23.4% | [3] -18.8% | [4] -4.45% | [5] -6.8% | [6] -13.4%

CCOc1ccc(Nc2ccc3c(O)cc(S(=O)(=O)O)cc3c2)cc1
inactive: [1] 0.9% | [2] -7.35% | [3] -5.75% | [4] -20.4% | [5] 38.5% | [6] 12.8%

CC(=O)Nc1ccc(/C=C(\NC(=O)c2ccccc2)C(=O)NNS(=O)(=O)c2ccc(C)cc2)cc1
inactive: [1] 21.6% | [2] 17.7% | [3] -9.3% | [4] -5.5% | [5] -4.2% | [6] 21.4%

CCOC(=O)C(C=C(C)C)(CC)C(=O)OCC
inactive: [1] 2.5% | [2] -17% | [3] -5.7% | [4] -4.55% | [5] -17.1% | [6] -21.9%

Cn1c(=O)c2c(ncn2CCNC(c2ccccc2)c2ccc(Br)cc2)n(C)c1=O (stereo not drawn)
inactive: [1] 4.55% | [2] 1.55% | [3] 11.3% | [4] -35.3% | [5] 24.1% | [6] 13.6%

CC(=O)C1=CN(Cc2ccccc2)C(O)CC1C(N)=O (stereo not drawn)
inactive: [1] 7.55% | [2] -12.6% | [3] 4.7% | [4] 10.8% | [5] 16.1% | [6] 1.3%

OC1(Cl)c2cccc3cccc(c23)C1(O)Cl (stereo not drawn)
inactive: [1] -0.8% | [2] 5.8% | [3] 2.6% | [4] -9.45% | [5] 0.25% | [6] -14.1%

CCCC(O)c1ccccc1Cl (stereo not drawn)
inactive: [1] 21.8% | [2] 18.9% | [3] 24.9% | [4] 16% | [5] -28.4% | [6] 5.3%

COC(=O)NC1(NC(=O)OC)NC(=O)c2cc(OC)c(OC)cc2N1
inactive: [1] 6.25% | [2] -10.4% | [3] 27.4% | [4] -16.5% | [5] 6.55% | [6] 5.75%

CN(C)S(=O)(=O)c1ccc(N)c([N+](=O)[O-])c1
inactive: [1] -0.2% | [2] 10.7% | [3] -7.75% | [4] -5.05% | [5] 7.55% | [6] 14.3%

O=C(CCc1ccccc1)NC(=S)Nc1cc(C(F)(F)F)ccc1Cl
inactive: [1] 13.2% | [2] 14.2% | [3] 33.5% | [4] -41.8% | [5] -8% | [6] 34.9%

O=c1c2ccccc2c(Cc2ccccc2)nn1C1CCCCCC1
inactive: [1] -14.2% | [2] 2% | [3] 30.9% | [4] -29.5% | [5] 27.1% | [6] 16.1%

CC(=O)N1C(=O)C2(Nc3cccnc3N2)c2ccccc21 (stereo not drawn)
inactive: [1] -4.85% | [2] 16.4% | [3] -1.8% | [4] -1.35% | [5] -0.95% | [6] -16.1%

Cc1nnc2cc(C(=O)O)c3ccccc3n2c1=O
inactive: [1] -28.6% | [2] -30.6% | [3] -13.4% | [4] -30.6% | [5] -20.1% | [6] -31.8%

CC(=O)OCN(C)N=Nc1ccc([N+](=O)[O-])cc1
inactive: [1] 28% | [2] 10.5% | [3] 25.8% | [4] 6.15% | [5] 10.6% | [6] 22.6%

COC(=O)C(=O)C(C(=O)c1cccc2ccccc12)c1nc2n(c1O)C(=N)N=N2 (stereo not drawn)
inactive: [1] 18.4% | [2] 4.45% | [3] 11.6% | [4] -4.9% | [5] -2.75% | [6] 0.8%

CCOC(=O)/C(C#N)=C/c1c(-c2ccccc2)nn2ccccc12
inactive: [1] 42.6% | [2] 26.6% | [3] 28.1% | [4] -2.4% | [5] -7.7% | [6] 20.6%

NC(=O)NN/C=C(/C=Nc1ccccc1)[N+](=O)[O-]
inactive: [1] 17.4% | [2] 7.35% | [3] 1.2% | [4] 5.35% | [5] 6.55% | [6] 0.95%

Nc1ccc(P(=O)(Nc2ccc3ccccc3c2)Nc2ccc3ccccc3c2)cc1
active: [1] 83.2% | [3] 89.2% | [4] 79.9% | [5] 83.2% | [6] 91.2%
inactive: [2] 67.5%

CC(=O)NCC1OCC2OC(C)(C)OC12 (stereo not drawn)
inactive: [1] 3.35% | [2] -5% | [3] -11.7% | [4] -73.8% | [5] -12.1% | [6] -8.8%

O=C(O)CC/C(=N\Nc1ccc([N+](=O)[O-])cc1[N+](=O)[O-])c1ccccc1
inactive: [1] 0.7% | [2] 26.4% | [3] 44.3% | [4] -18.4% | [5] 16.2% | [6] 30.3%

CC(=O)C(C)(C)O
inactive: [1] 45.4% | [2] -5.55% | [3] 48.8% | [4] -8.7% | [5] 14.2% | [6] 38.9%

COC1OC(OC)c2cc([N+](=O)[O-])ccc21 (stereo not drawn)
inactive: [1] 9.9% | [2] 17.3% | [3] 18.1% | [4] 23.2% | [5] -11.1% | [6] 50.2%

CCCCCC(=O)N1SC(NC(=O)OC)=Nc2ccccc21
active: [4] 84.3% | [5] 90.6% | [6] 83.5%
inactive: [1] 63.5% | [2] 47.5% | [3] 64.8%

OCC1CSCC1CO (stereo not drawn)
inactive: [1] 8.6% | [2] 12.8% | [3] -4.7% | [4] 15.3% | [5] 11.7% | [6] 3.5%
